Compound activity from PubChem.
An excerpt weighted towards active compounds, which were near 1.1% of everything screened.
HTR5A ag = HTR5A agonists in luminescence cell assay, primary screen, counter-screen for OPRM1-OPRD1 heterodimer agonist project, full-deck HTS. activation, % at 9.3 µM. cell-based. 5-hydroxytryptamine receptor 5A (Homo sapiens), P47898. 340,000 tested, 0.61% active. AID 504692, 2011; in the data active = activation mostly above about 9.5%, no sharp cut-off; inactive = mostly below about 7.6%;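 also: 0% = cells with vehicle only and 100% = reference agonist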
HTR5A inv ctr = HTR5A inverse agonists in luminescence cell assay, primary screen, counter-screen for OPRM1-OPRD1 heterodimer inverse agonist project, full-deck HTS; HTR5A cell line, inverse agonism; inhibition, % at 9.3 µM; 340,000 tested, 0.083% active; 5-hydroxytryptamine receptor 5A (Homo sapiens), P47898; in the data active = inhibition mostly above about 23%, no sharp cut-off; inactive = mostly below about 18%;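 also: 0% = cells with DMSO and 100% = no-cell wells with DMSO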
MOR-DOR inv ag-1 = inverse agonists of MOR-DOR heterodimerization, primary screen, cell-based, luminescence | inhibition, % at 9.3 µM | 340,000 tested, 0.21% active | cell-based MOR-DOR heterodimer luminescence, inverse agonism; in the data active = inhibition above about 22%, passing the limit was not always enough;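 also: 0% = cells with DMSO and 100% = wells without cells with DMSO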
Target sequence (P35372 whole entry, looked up): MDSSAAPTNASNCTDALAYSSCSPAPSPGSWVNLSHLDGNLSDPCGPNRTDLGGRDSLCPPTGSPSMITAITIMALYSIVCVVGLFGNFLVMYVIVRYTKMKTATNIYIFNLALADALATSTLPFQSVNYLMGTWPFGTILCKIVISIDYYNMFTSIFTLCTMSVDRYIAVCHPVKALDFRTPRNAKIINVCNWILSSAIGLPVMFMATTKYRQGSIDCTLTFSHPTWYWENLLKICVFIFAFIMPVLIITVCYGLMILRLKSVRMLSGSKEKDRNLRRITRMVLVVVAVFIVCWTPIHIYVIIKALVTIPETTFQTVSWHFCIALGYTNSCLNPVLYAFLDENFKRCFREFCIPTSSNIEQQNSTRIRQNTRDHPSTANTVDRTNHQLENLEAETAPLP
Target sequence (P41143 whole entry, looked up): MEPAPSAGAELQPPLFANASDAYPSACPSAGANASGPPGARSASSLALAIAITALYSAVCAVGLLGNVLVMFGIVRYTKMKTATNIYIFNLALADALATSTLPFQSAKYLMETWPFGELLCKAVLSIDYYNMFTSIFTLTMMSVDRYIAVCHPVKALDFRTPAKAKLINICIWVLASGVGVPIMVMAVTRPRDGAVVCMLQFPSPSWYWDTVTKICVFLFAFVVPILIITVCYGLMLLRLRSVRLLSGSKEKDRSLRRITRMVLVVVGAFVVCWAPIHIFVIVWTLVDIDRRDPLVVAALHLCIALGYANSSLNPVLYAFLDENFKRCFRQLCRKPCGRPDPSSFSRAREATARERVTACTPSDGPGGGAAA
MOR-DOR ag-1 = agonists of OPRM1-OPRD1 heterodimerization, primary screen, cell-based, luminescence | Mu-type opioid receptor (Homo sapiens) + Delta-type opioid receptor (Homo sapiens), … | cells | activation, % at 9.3 µM | 340,000 tested, 0.3% active | AID 504326, 2011;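 also: 0% = vehicle-treated cells and 100% = reference agonist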
OPRM1-D1 ag cf = agonists of MOR-DOR heterodimerization, confirmation, cell-based, luminescence. 830 tested, 45% active. AID 504904, 2011. activation, % at 9.3 µM. shares compounds with MOR-DOR ag-1. cells, luminescence complementation;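 also: 0% = vehicle-treated cells and 100% = reference agonist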
HTR5A ag ctr2 = HTR5A agonists in cells, counter-screen for OPRM1-OPRD1 heterodimer agonist project, cell-based, luminescence. 830 tested, 8% active. shares compounds with MOR-DOR ag-1. AID 504905, 2011. activation, % at 9.3 µM. HTR5A agonist counterscreen; in the data active = activation above about 17%;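 also: 0% = vehicle-treated cells and 100% = reference agonist response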
MOR-DOR inv conf = inverse agonists of MOR-DOR heterodimerization, confirmation, cell-based, luminescence; shares compounds with MOR-DOR inv ag-1; cells expressing OPRM1/OPRD1 heterodimer; inhibition, % at 9.3 µM; 580 tested, 20% active; AID 504900, 2011; in the data active = inhibition above about 32%;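 also: 0% = cells with DMSO and 100% = wells lacking cells with DMSO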
HTR5A inv count = HTR5A inverse agonists, counter-screen for OPRM1-OPRD1 inverse agonist project, cell-based, luminescence; shares compounds with MOR-DOR inv ag-1; HTR5A-expressing cells, inverse agonism; inhibition, % at 9.3 µM; 580 tested, under 10 active; AID 504914, 2011; call rule not given here;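 also: 0% = cells with DMSO and 100% = no-cell wells with DMSO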
MOR-DOR inv ag-2 = inverse agonists of MOR-DOR heterodimerization, counter-screen for HTR5A inverse agonist project, cell-based, luminescence | AID 504912, 2011 | inhibition, % at 9.3 µM | shares compounds with HTR5A inv ctr | U2OS counter-screen cells, complementation luminescence | 190 tested, under 10 active; call rule not given here;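 also: 0% = cells with DMSO and 100% = wells without cells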
HTR5A inv confrm = HTR5A inverse agonists, retest of hits, confirmation, cell-based, luminescence. inhibition, % at 9.3 µM. HTR5A-expressing cells, inverse agonism. 190 tested, under 10 active. shares compounds with HTR5A inv ctr. AID 504916, 2011; call rule not given here;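 also: 0% = cells with DMSO and 100% = no cells with DMSO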
MOR-DOR ag-2 = OPRM1-OPRD1 heterodimerization promoters, counter-screen for HTR5A agonist project, cell-based, luminescence; 800 tested, 13% active; activation, % at 9.3 µM; U2OS counter-screen cells, complementation luminescence, 3 h; AID 504913, 2011; shares compounds with HTR5A ag
HTR5A ag conf = HTR5A agonists, retest of hits, confirmation, cell-based, luminescence; shares compounds with HTR5A ag; HTR5A agonist cell assay; activation, % at 9.3 µM; 800 tested, 17% active; AID 504915, 2011; in the data active = activation above about 17%;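 also: 0% = cells with vehicle only and 100% = full reference agonist response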
* marks the source's active call; other numbers are inactive results; . = no result shown. Rule as the data show it, unless noted: active = activation above about 18%; inactive = the rest.

SMILES	HTR5A ag	HTR5A inv ctr	MOR-DOR inv ag-1	MOR-DOR ag-1	MOR-DOR inv conf	HTR5A inv count	others
Cc1ccc(N/N=C/c2c(O)n(-c3ccccc3)c(=O)[nH]c2=O)cc1	0.0	0.1	31.9*	-6.8	-10.0	-0.7
COC(=O)C1=C(c2ccc(S(C)(=O)=O)cc2)C[C@@H]2CC[C@H]1N2C(=O)NCc1ccc(F)cc1	-0.8	2.3	-1.2	0.2	.	.
CCOc1ccc2nc(N=Nc3c(O)[nH]c(=S)[nH]c3=O)sc2c1	-0.8	37.6	32.2*	-6.6	7.1	4.8
COc1nc2ccccc2nc1N1CCN(C)CC1	20.3*	-79.0	6.9	-1.2	.	.	MOR-DOR ag-2=3.9;HTR5A ag conf=6.3
CC12CC[C@H]3[C@@H](CCC4(O)C[C@H](O)CCC34/C=N/NC(=O)c3ccccc3O)C1(O)CCC2C1=CC(=O)OC1 (some centres undefined)	9.4	-29.5	-184.2	34.8*	.	.	OPRM1-D1 ag cf=8.7;HTR5A ag ctr2=-0.1
CCCCn1c(NC(=O)c2ccco2)c(C(=O)OCC)c2nc3ccccc3nc21	-1.3	2.3	44.8*	-7.9	-13.5	-11.7
O=P1(Oc2ccccc2)CC=C[C@H](COCc2ccccc2)O1 (some centres undefined)	4.5	13.1	12.2	-2.0	.	.
Cn1c(=O)[nH]c2nncnc2c1=O	-1.7	-14.8	0.4	-0.1	.	.
CC1CCN(CC(=O)c2ccccc2Cl)CC1	2.1	-5.3	39.8*	-7.5	24.8	1.3
COC(=O)C1=C(c2ccc3ccccc3c2)C[C@@H]2CC[C@H]1N2C(=O)N1CCC(C)CC1	3.0	-29.5	-46.3	8.2	.	.
ON1C2CCCCC2N(O)C1c1ccccc1 (centres undefined)	3.1	15.3	44.7*	-7.8	-37.4	-20.9
C[C@H]1CCCC(=O)CCC/C=C/c2cc(O)cc(O)c2C(=O)O1	-4.4	-23.9	-15.8	2.9	.	.
CCN(CC)c1ccc(N=Cc2c(O)n(-c3ccccc3C)c(=O)[nH]c2=O)cc1	17.8*	-25.9	-18.3	3.3	.	.	MOR-DOR ag-2=12.9;HTR5A ag conf=4.8
CCCCC12CNCC(C)(CNC1)C2=O	3.2	-10.2	8.7	-1.6	.	.
CN(C)c1ccc(/C=C/c2cc[n+](C)c3ccccc23)cc1	-9.8	38.2*	27.9	-5.4	.	.	MOR-DOR inv ag-2=-485.1;HTR5A inv confrm=-16.1
O=c1c2ccccc2nc(C[n+]2ccccc2)n1-c1cccc(C(F)(F)F)c1	0.3	-29.5	13.7	-2.2	.	.
CC12CC[C@H]3[C@@H](CCC4(O)C[C@H](O)CCC34/C=N/NC(=O)c3ccccc3F)C1(O)CCC2C1=CC(=O)OC1 (some centres undefined)	10.6	9.2	-63.8	12.5	.	.
CC1CCCN(CC(=O)c2ccc(Cl)c(Cl)c2)C1 (centres undefined)	-6.4	24.7	71.0*	-13.8	66.0*	5.0
Nc1cc(Cl)c2nonc2c1[N+](=O)[O-]	-8.5	-0.2	40.2*	-7.8	11.2	10.6
COC(=O)C1=C(c2ccc(OC(F)(F)F)cc2)C[C@@H]2CC[C@H]1N2C(=O)NC1CCCCC1	-0.7	-10.3	-7.4	1.4	.	.
Clc1cccc(Cl)c1CN1CCN(c2ccccc2)CC1	-0.5	1.4	-9.6	1.7	.	.
CC1=C[C@@H]2c3cccc4[nH]cc(c34)C[C@H]2N(C)C1	26.2*	-93.3	-22.6	4.8	.	.	MOR-DOR ag-2=1.4;HTR5A ag conf=33.9*
CC1CN(CC(=O)c2ccccc2Cl)CC(C)O1 (centres undefined)	-1.8	6.5	4.6	-1.0	.	.
C[C@]12CCC3C(CC[C@H]4C[C@H](O)[C@H](O)C[C@]34C)C1CC[C@@H]2O (some centres undefined)	1.6	-6.4	8.5	-1.7	.	.
COC(COC(N)=O)C1=C(N2CC2)C(=O)C(C)=C(N2CC2)C1=O (centres undefined)	0.8	-3.2	-12.7	2.9	.	.
SMILES	HTR5A ag	HTR5A inv ctr	MOR-DOR inv ag-1	MOR-DOR ag-1	MOR-DOR inv conf	HTR5A inv count	others
c1ccc(C2N3CCCN23)cc1 (centres undefined)	1.8	10.0	-2.1	0.4	.	.
C[C@@H]1O[C@@H](O[C@@H]2C=C3CCC4C(CC[C@]5(C)[C@@H](c6ccc(=O)oc6)CC[C@]45O)[C@@]3(C)CC2)[C@H](O)[C@H](O)[C@H]1O (some centres undefined)	29.8*	-106.5	-381.5	70.6*	.	.	OPRM1-D1 ag cf=33.8*;HTR5A ag ctr2=27.2*
CCCCn1c(NS(=O)(=O)c2ccc(C)cc2)c(C(=O)OCC)c2nc3ccccc3nc21	1.6	4.2	21.6	-4.0	.	.
N/C(=N/[N+](=O)[O-])N1CCN(C(=O)c2ccc(Cl)cc2)CC1	-0.8	2.2	20.8	-4.1	.	.
CCCCOCCCn1c(N)c(C(=O)OCCOC)c2nc3ccccc3nc21	1.1	-1.8	33.0*	-7.2	-8.5	-5.0
CC1=C(N2CC2)C(=O)C(CO)=C(N2CC2)C1=O	-7.9	30.3	42.5*	-9.7	-4.4	-0.1
C[C@H]1CCC/C=C/[C@@H]2C[C@H](O)C[C@H]2[C@H](O)/C=C/C(=O)O1	-2.1	0.2	32.9*	-6.0	-11.1	-3.8
Clc1cc(I)cc(Cl)c1NC1=NCCN1	43.0*	-153.7	5.8	-1.1	.	.	MOR-DOR ag-2=1.3;HTR5A ag conf=-0.8
CC1CN(O)C2CCc3nonc3C12O (centres undefined)	-9.2	22.3	42.6*	-8.7	-23.5	-5.7
